Laboratory results taken from PubChem BioAssay AID489036 (National Center for Advancing Translational Sciences (NCATS), 2010).
Records with an inconclusive call do not appear. A call without a number means that no potency is given here. The source made the active and inactive calls. Calls follow the shape of the dose curve; as a rule, active = well fitted inhibition curve with a large enough effect; inconclusive = small, poorly fitted or top-dose-only effect, or effect the other way; inactive = flat fitted curve, though single readings scatter.

experiment: VP16 selectivity assay for inhibitors of ROR gamma transcriptional activity; conditions: Drosophila Schneider Gal4-VP16 UAS-luciferase reporter, 20 h; series mostly up to 92.2 µM
Excerpt: NIH Molecular Libraries Probe Production Network [MLPCN] NIH Chemical Genomics Center [NCGC] MLPCN Grant: R03 DA026211-01 Assay Provider: Dan Littman, New York University Assay Overview: The retinoic acid-related orphan receptor (ROR) gamma is a transcription factor that has a central role in the differentiation of Th17 cells, a subset of T helper cells that secrete the inflammatory cytokines IL-17, IL-17F, and IL-22. Th17 cells have been implicated in graft versus host disease, autoimmune disease and asthma. ROR gamma is induced in naive T helper cells in the presence of TGF-beta combined with IL-6, IL-21, or IL-23, and thereafter directs the expression of the Th17 lineage cytokines. To identify nonspecific inhibitors, a Drosophila Schneider cell line was stably transfected with two vectors: a gene expressing a fusion of the Gal4 DNA binding domain and VP16 transactivation domain under the control of the metallothionine promoter and a Photinus luciferase reporter regulated by the Gal4 binding site enhancer, UAS. […] Small molecule inhibitors that inhibit components common to the RORgt and VP16 assays, such as the Gal4 DNA binding domain or the UAS luciferase reporter, will be active in both assays and thus scored as nonspecific.
Assay Protocol Summary: For screening, 600 cells in 4 uL/well were dispensed into white solid 1536-well plates (Grenier) using a solenoid-based dispenser. Following transfer of 23 nL compound or DMSO vehicle by a pin tool, the plates were incubated 1 hr at ambient temperature, and 1 uL/well copper sulfate (700 uM final concentration) was added. The plates were centrifuged 15 s at 1000 RPM and incubated 20 hr at ambient temperature. After addition of 1.5 uL Photinus luciferase detection reagent, the plates were incubated 10 min at ambient temperature and then read by an ViewLux (Perkin Elmer) to detect luminescence.

| SMILES | Potency |
| --- | --- |
| CC1CCCN(C(=O)CC(c2ccc3c(c2)OCO3)c2ccc(O)cc2O)C1 (stereo not given) | inactive |
| CCOc1ccc(O)c(C(CC(=O)N2CCCC(C)C2)c2ccc3c(c2)OCO3)c1 (stereo not given) | inactive |
| COc1cc(O)c(C(CC(=O)N2CCCC(C)C2)c2ccccc2)c(OC)c1 (stereo not given) | inactive |
| COc1cc(O)c(C(CC(=O)N2CCC(C)CC2)c2ccc3c(c2)OCO3)c(OC)c1 (stereo not given) | inactive |
| Cc1cc(C)nc(-n2nc(C)cc2NC(=O)CNC(C)c2ccccc2)n1 (stereo not given) | 18.2 µM (active) |
| C#CCOc1cc(OC)cc(OC)c1C(CC(=O)N1CCCC(C)C1)c1ccc2c(c1)OCO2 (stereo not given) | 45.7 µM (active) |
| COC(=O)Cn1c(CN2CCc3ccccc3C2)nc2c1c(=O)n(C)c(=O)n2C | 9.11 µM (active) |
| CC1=C(\C=C/C(C)=C/C=C\C(C)=C\C(=O)O)C(C)(C)CCC1 | 8.48 µM (active) |
| CCCCNC(=O)CC(c1ccc2c(c1)OCO2)c1c(O)cc(OC)cc1OC (stereo not given) | inactive |
| COc1cc(O)c(C(CC(=O)N2C[C@H](C)C[C@H](C)C2)c2ccc3c(c2)OCO3)c(OC)c1 (stereo not given in full) | inactive |
| COc1cc(O)c(C(CC(=O)N2CCC[C@H](C)C2)c2ccc3c(c2)OCO3)c(OC)c1 (stereo not given in full) | inactive |
| COc1cc(O)c(C(CC(=O)N2CCC(c3ccccc3)CC2)c2ccc(OC)c(OC)c2)c(OC)c1 (stereo not given) | inactive |
| COc1cc(O)c(C(CC(=O)N2CCCCC2)c2ccc(C)cc2)c(OC)c1 (stereo not given) | inactive |
| Cc1ccc(C)c(/C=N/n2cc(-c3ccccc3)[nH]c2=S)c1 | 20.4 µM (active) |
| COc1cc(O)c(C(CC(=O)N2CCCC(CO)C2)c2ccc3c(c2)OCO3)c(OC)c1 (stereo not given) | inactive |
| Cc1ccc(-c2cn(-c3ccccc3)c3[n+]2CCCS3)cc1 | 10.2 µM (active) |
| COc1cc(C)nc(-n2nc(C)cc2OC)n1 | 14.4 µM (active) |
| COc1cc(O)c(C(CC(=O)N2CC(C)OC(C)C2)c2ccc3c(c2)OCO3)c(OC)c1 (stereo not given) | inactive |
| CC(C)(C(=O)Nc1nccs1)C(c1ccccc1)c1ccc(O)cc1 (stereo not given) | 36.3 µM (active) |
| COc1ccc(C(CC(=O)N2CCCC(C)C2)c2ccc3c(c2)OCO3)c(O)c1 (stereo not given) | inactive |

| SMILES | Potency |
| --- | --- |
| C[C@H]1O[C@@H](O[C@H]2[C@@H](O)C[C@@H](O[C@H]3[C@@H](O)C[C@H](O[C@H]4CC[C@@]5(C)[C@H](CC[C@@H]6[C@@H]5CC[C@]5(C)[C@@H](C7=CC(=O)OC7)CC[C@]65O)C4)O[C@@H]3C)O[C@@H]2C)C[C@H](O)[C@@H]1O | inactive |
| COc1cc(O)c(C(CC(=O)N2CCCC(CN3CCCCC3)C2)c2ccc3c(c2)OCO3)c(OC)c1 (stereo not given) | inactive |
| CCn1cc(C(=O)O)c(=O)c2cnc(N3CCN(C(=S)NC(=O)c4ccccc4)CC3)nc21 | 20.4 µM (active) |
| COc1cc(O)c(C(CC(=O)N2CCCC(C)C2)c2ccc(C)cc2)c(OC)c1 (stereo not given) | 45.7 µM (active) |
| COc1cc(O)c(C(CC(=O)N2CCCC(c3nc4ccccc4o3)C2)c2ccc3c(c2)OCO3)c(OC)c1 (stereo not given) | inactive |
| COc1cc(O)c(C(CC(=O)N2CCC(C)CC2)c2ccc(OC)c(OC)c2)c(OC)c1 (stereo not given) | inactive |
| COc1ccc(-c2nnc(-c3ccc(N(C)C)cc3)o2)cc1 | inactive |
| COc1cc(OC)c(C(CC(=O)N2CC(C)CC(C)C2)c2ccc3c(c2)OCO3)c(OCC(N)=O)c1 (stereo not given) | inactive |
| COc1ccc(C(=O)Nc2cc(-c3ccc(C)cc3)no2)cc1 | inactive |
| COc1cc(O)c(C(CC(=O)N2CCCC(C)C2)c2ccc(C(C)C)cc2)c(OC)c1 (stereo not given) | 25.7 µM (active) |
| COc1cc(O)c(C(CC(=O)Nc2ccc(C)cc2)c2ccc3c(c2)OCO3)c(OC)c1 (stereo not given) | 40.7 µM (active) |
| COCOc1cc(OC)cc(OC)c1C(CC(=O)N1CC(C)CC(C)C1)c1ccc2c(c1)OCO2 (stereo not given) | 45.7 µM (active) |
| COc1cc(O)c(C(CC(=O)N2CCCC(C(=O)c3ccccc3)C2)c2ccc3c(c2)OCO3)c(OC)c1 (stereo not given) | inactive |
| COc1cc(O)c(C(CC(=O)N(Cc2ccccc2)Cc2ccccc2)c2ccc3c(c2)OCO3)c(OC)c1 (stereo not given) | inactive |
| COc1cc(O)c(CCC(=O)N2CCCC(C)C2)c(OC)c1 (stereo not given) | inactive |
| COc1cc(O)c(C(CC(=O)N2CCC(c3ccccc3)CC2)c2ccc3c(c2)OCO3)c(OC)c1 (stereo not given) | inactive |
| COc1cc(O)c(C(CC(=O)N2CCC(Cc3ccccc3)CC2)c2ccc(OC)c(OC)c2)c(OC)c1 (stereo not given) | inactive |
| COc1cc(OC)c(C(CC(=O)N2CCCC(C)C2)c2ccc3c(c2)OCO3)c(OC)c1 (stereo not given) | 51.2 µM (active) |
| O=C(CCCOc1ccccc1)Nc1nc2ccccc2[nH]1 | 14.4 µM (active) |
| CC(C)[C@H](NC(=O)C1CCN(C(=O)[C@@H]2CCCN2C(=O)OC(C)(C)C)CC1)C(=O)NCc1ccc(F)cc1 | inactive |
